{"source": "PubChem BioAssay (NCATS)", "note": "Activity calls are given as the source filed them. Where a call stands in place of a potency, no number is given. Calls follow the shape of the dose curve; as a rule, active = well fitted cell-killing curve with a large enough effect; inconclusive = small, poorly fitted or top-dose-only effect, or effect the other way; inactive = flat fitted curve, though single readings scatter. Potency is read from the fitted curve at half-maximal effect."}
{"assay": "MultiTox-Fluor Cytotoxicity Assay - LYMP1-003 - Dead Cells (AID 961); also: nearly all actives have a fitted effect of over 70% in size", "conditions": "LYMP1-003 lymphoblastoid cells, dead-cell protease fluorescence; series mostly up to 92.2 µM", "description": "NIH Chemical Genomics Center [NCGC]\nNIH Molecular Libraries Screening Centers Network [MLSCN]\nNational Institutes of Environmental Health Sciences [NIEHS]\nNational Toxicology Program [NTP]\nWe have developed a 1536-well cell-based assay for quantitative high throughput screening (qHTS) against a number of cell lines to determine in vitro cytotoxicity of small molecules. This particular assay uses a human lymphoblastoid cell line (LYMP1-003) purchased from Coriell Institute.\nNCGC Assay Protocol Summary:\nThe MultiTox-Fluor Cytotoxicity Assay (Promega) is a homogeneous method to simultaneously measure the relative number of live and dead cells in culture by detecting changes in cell membrane integrity. There are two fluorogenic peptide substrates in the assay reagent. Viable cells are determined when the cell-permeant substrate (GF-AFC) enters the cell and is cleaved by protease from live cells resulting in liberated fluorophore. This live-cell protease activity restricted to viable cells is proportional to cell number. The dead cells are determined by using fluorogenic cell-impermeant peptide substrate (bis-AAF-R110) which cleaved by dead cell proteases leaking from damaged cell membrane.\nUsing the MultiTox-Fluor Cytotoxicity Assay, the relative number of dead cells was measured in the lymphoblastoid cell line with complete culture medium following compound treatment for 16 hours. The assay was performed in opaque black Kalypsys 1536-well plates. In the screen, tetraoctylammonium bromide was used as positive control. Library compounds were measured for their ability to cause acute toxicity in the cell line, as reflected by an increase in dead cell protease activity, in a concentration-dependent manner. Data were normalized to the controls for basal activity (DMSO only) and 100% stimulation (15 uM tetraoctylammonium bromide). AC50 values were determined from concentration-response data modeled with the standard Hill equation.\nqHTS protocol for MultiTox-Fluor Cytotoxicity assay\n[Step] [Parameter] [Value] [Description]\n1. Reagent; 5 uL; 2500 lymphoblastoid cells/well\n2. Time; 5 hr; 37 C incubation\n4. Controls; 23 nL; Tetraoctylammonium bromide 6.4pM to 92 uM\n5. Time; 16 hr; 37 C incubation\n6. Reagent; 5 uL; MuliTox-Fluor Assay reagent\n7. Time; 60 min; Room Temperature\n8. Detection; dead-cell fluorescence (Ex/Em=485/520); EnVision plate reader\nKeywords: cytotoxicity, lymphoblastoid cell line, fluorescence, NTPHTS, NTPHTS_NCGC, NIEHS, EPA, DSSTox, MLSMR, MLSCN, NIH Roadmap, qHTS, NCGC"}
{"compound": "S=c1[nH]c2ccccc2s1", "Potency": "inactive"}
{"compound": "O=C(O)/C=C\\C(=O)O", "Potency": "inactive"}
{"compound": "Nc1nc2ccc([N+](=O)[O-])cc2s1", "Potency": "inactive"}
{"compound": "COc1cc(CNC(=O)CCCC/C=C/C(C)C)ccc1O", "Potency": "inactive"}
{"compound": "c1ccc2sc(SSc3nc4ccccc4s3)nc2c1", "Potency": "inactive"}
{"compound": "O=C(O)c1cc(O)c(O)c(O)c1", "Potency": "inactive"}
{"compound": "COc1cc(/C=C/C(=O)CC(=O)/C=C/c2ccc(O)c(OC)c2)ccc1O", "Potency": "50.1 µM (active)"}
{"compound": "c1cnc2c(c1)ccc1cccnc12", "Potency": "inactive"}
{"compound": "N=C1N=C(N)c2cc3ccccc3cc21", "Potency": "39.8 µM (active)"}
{"compound": "CCCCCCCCCCCCCCCCCC(=O)O", "Potency": "inactive"}
{"compound": "CC(C)NCC(O)COc1cccc2ccccc12", "note": "(stereo not drawn)", "Potency": "inactive"}
{"compound": "CN(C)c1ccc(C(=C2C=CC(=[N+](C)C)C=C2)c2ccccc2)cc1", "Potency": "2 µM (active)"}
{"compound": "CC1(C)S[C@@H]2[C@H](NC(=O)[C@H](N)c3ccccc3)C(=O)N2[C@H]1C(=O)O", "Potency": "inactive"}
{"compound": "Nc1ccc([N+](=O)[O-])cc1O", "Potency": "inactive"}
{"compound": "Nc1ccc(O)c([N+](=O)[O-])c1", "Potency": "inactive"}
{"compound": "O=C1CN(/N=C/c2ccc([N+](=O)[O-])o2)C(=O)N1", "Potency": "inactive"}
{"compound": "NCCO", "Potency": "inactive"}
{"compound": "CN(C)c1ccc(N=NS(=O)(=O)O)cc1", "Potency": "inactive"}
{"compound": "CN(C)CCC(c1ccc(Cl)cc1)c1ccccn1", "note": "(stereo not drawn)", "Potency": "inactive"}
{"compound": "O=c1cc(-c2ccccc2)oc2ccccc12", "Potency": "inactive"}
{"compound": "CN1CCC[C@H]1c1cccnc1", "Potency": "inactive"}
{"compound": "CCCOC(=O)c1ccc(O)cc1", "Potency": "inactive"}
{"compound": "Nc1ccc(O)c(C(=O)O)c1", "Potency": "inactive"}
